Assay [1] is described as follows: StAR promoter reporter inhibitors, counter-screen for LRH-1 inverse agonist project, cell-based, luminescence, high throughput (AID 651611; in the data active means inhibition above about 28%). Conditions: StAR promoter luciferase reporter counterscreen, at 3.6 µM, stronger effect = higher value. A general note: Counterscreens check selectivity or assay interference.
Assay [2] deals with Nuclear receptor subfamily 5 group A member 2 (Homo sapiens) (UniProt O00482). The assay is described as follows: LRH-1 (NR5A2) inverse agonists, retest, confirmation, cell-based, luminescence (AID 651613; in the data active means inhibition above about 42%;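 further: HEK293T cells co-transfected with LRH-1 and StAR promoter luciferase reporter; 0% = vehicle wells and 100% = parental cells lacking receptor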). Conditions: cell-based LRH-1 luciferase reporter, inverse agonism; at 3.6 µM; stronger effect = higher value. On the technique in general: A reporter such as luciferase makes a cellular process visible.
Chain of Nuclear receptor subfamily 5 group A member 2 (Homo sapiens) (O00482 whole entry, looked up): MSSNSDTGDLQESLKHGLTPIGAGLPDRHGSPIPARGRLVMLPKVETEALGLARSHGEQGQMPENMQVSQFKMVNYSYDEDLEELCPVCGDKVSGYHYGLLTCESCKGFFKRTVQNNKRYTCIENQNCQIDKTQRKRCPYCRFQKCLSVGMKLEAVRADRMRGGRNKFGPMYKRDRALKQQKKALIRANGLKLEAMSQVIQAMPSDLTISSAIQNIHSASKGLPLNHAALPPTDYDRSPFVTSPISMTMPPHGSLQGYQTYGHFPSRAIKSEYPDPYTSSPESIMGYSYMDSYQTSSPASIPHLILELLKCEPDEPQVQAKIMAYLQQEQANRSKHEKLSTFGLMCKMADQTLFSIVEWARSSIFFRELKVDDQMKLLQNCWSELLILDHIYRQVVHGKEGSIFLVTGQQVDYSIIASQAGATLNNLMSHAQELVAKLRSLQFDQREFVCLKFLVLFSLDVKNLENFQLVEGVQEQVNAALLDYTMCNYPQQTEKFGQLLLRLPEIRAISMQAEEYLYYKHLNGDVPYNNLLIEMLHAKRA

For assay [3], the target named is Steroidogenic factor 1 (Homo sapiens) (UniProt Q13285). The assay is described as follows: SF1 (NR5A1) inverse agonists, counter-screen for LRH-1 inverse agonist project, cell-based, luminescence, high throughput (AID 651614).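 Further: cells cotransfected with StAR promoter reporter and SF1 expression vector; 0% = vehicle on cells with receptor and 100% = vehicle on cells lacking receptor.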 Conditions: cell-based SF1 luciferase reporter, at 3.6 µM, stronger effect = higher value.
Chain of Steroidogenic factor 1 (Homo sapiens) (Q13285 whole entry, looked up, the tested form may be a part): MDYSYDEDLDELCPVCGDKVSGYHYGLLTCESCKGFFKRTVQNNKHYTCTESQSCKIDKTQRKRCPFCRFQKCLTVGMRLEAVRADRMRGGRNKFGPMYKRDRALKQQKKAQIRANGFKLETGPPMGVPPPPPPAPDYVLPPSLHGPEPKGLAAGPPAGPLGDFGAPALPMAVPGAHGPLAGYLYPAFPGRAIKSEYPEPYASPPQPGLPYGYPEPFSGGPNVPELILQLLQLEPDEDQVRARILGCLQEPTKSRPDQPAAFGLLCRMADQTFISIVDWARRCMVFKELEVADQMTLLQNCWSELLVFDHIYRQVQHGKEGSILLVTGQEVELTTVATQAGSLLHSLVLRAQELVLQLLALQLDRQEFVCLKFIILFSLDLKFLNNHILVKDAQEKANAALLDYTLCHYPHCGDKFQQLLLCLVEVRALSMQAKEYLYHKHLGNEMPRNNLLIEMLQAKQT
Assay [4] is described as follows: VP16 transactivation reporter inhibitors, counter-screen for LRH-1 inverse agonist project, cell-based, luminescence, high throughput (AID 651615; in the data active means inhibition above about 33%). Conditions: Gal4-VP16 luciferase reporter cells, at 3.6 µM, stronger effect = higher value.

For 25 molecules, inhibition results are on record in PubChem BioAssay.

Structures are written as SMILES. Unmarked numbers belong to inactive results. The source made the active and inactive calls. Unless noted, no stated cut-off is given here; in the data, active means inhibition above about 44%; inactive means the rest.

For `O=C(Cn1ncc(Cl)c(Cl)c1=O)Nc1ccc2c(c1)OCO2`, the inhibition is -10.7% in assay [1], 38.1% in assay [2], 47.4% (active) in assay [3] and -13.7% in assay [4].
Take `CNc1c2cccc(C)c2nc2c(C(=O)NCCN(C)C)cccc12`: the inhibition was 80.3% (active) in assay [1], 109% (active) in assay [2], 98% (active) in assay [3] and 74.7% (active) in assay [4].
In the case of `CCOC(=O)c1cccc(C2=CC(=O)CC(C)(C)C2)c1`, the inhibition in assay [1] was 1.21%; in assay [2], 46.3% (active); in assay [3], 48.8% (active); in assay [4], -12%.
The corresponding values for `Nc1nc(-c2ccccc2)c(CCCOc2ccc(NC(=O)CBr)cc2)c(=O)[nH]1` are 15.7%, 61.6% (active), 48.9% (active) and -15.6%.
The corresponding values for `O=C1CCCN2N=C(SCC(=O)Nc3ccc(Br)cc3)SC2=N1` are -4.32%, 49.1% (active), 48.8% (active) and -7.91%.
In the case of `Cc1cc(Br)ccc1NC(=O)CSc1nnc(CN2CCOCC2)n1C`, the inhibition in assay [1] was 15.4%; in assay [2], 47.8% (active); in assay [3] it was 42.5%; in assay [4] it was 0.09%.
The corresponding values for `CCOc1ccc(NC(=O)CSc2nc(O)c(C)c(=O)n2-c2ccc(F)cc2)cc1` are 5.33%, 60.6% (active), 50.6% (active) and -14.2%.
The corresponding values for `O=C(CCl)Nc1cccc2ncccc12` are 55.6% (active), 61.7% (active), 60.9% (active) and -58.5%.
The corresponding values for `CCOc1ccc(NC(=O)CSc2nc3c(c(=O)n2-c2ccccc2OC)SCC3)cc1` are 8.34%, 63.1% (active), 58.7% (active) and -10.6%.
In the case of `Cc1c(C(=O)NC(C)c2ccncc2)oc2ccccc12` (stereo not given), the inhibition was -19.6% in assay [1], 44.2% (active) in assay [2], 42.9% (active) in assay [3] and -7.87% in assay [4].
With `COCC(=O)NC1CCN(CC(=O)Nc2ccc(OC)cc2[N+](=O)[O-])CC1`, the inhibition in assay [1] is 14.2%; in assay [2], 60.2% (active); in assay [3], 60.8% (active); in assay [4], -2.25%.
Regarding `CC(=O)ON=C1C=CC(=C(C#N)c2ccccc2)C=C1`, the inhibition in assay [1] is 50.8% (active); in assay [2], 79% (active); in assay [3], 79.4% (active); in assay [4] it was 20.2%.
As for `O=NN(CCc1ccncc1)c1ccc(OCc2ccccc2)cc1`, the inhibition in assay [1] was 3.58%; in assay [2] it was 73.2% (active); in assay [3], 66.6% (active); in assay [4] it was 50.5% (active).
The corresponding values for `CCCc1cc(=O)oc2cc3occ(C)c3cc12` are -0.89%, 42.1% (active), 37.8% and 1.16%.
`O=C(COC(=O)Cn1[nH]c(=O)c2ccccc2c1=O)NNC(=O)c1ccc(Br)cc1`: the inhibition was 27.8% (active) in assay [1], 32.1% in assay [2], 35.8% in assay [3] and -7.59% in assay [4].
For `COc1ccc(OC)c(C2C3=C(COC3=O)Nc3cc4c(cc32)OCO4)c1` (stereo not given), in that order: 57.4% (active), 27.6%, 41.7% and 27.9%.
The corresponding values for `CCCc1cc(NCCOCCO)n2c(nc3ccccc32)c1C#N` are 4.93%, 45.1% (active), 36.6% and -14.6%.
Take `CCCN(CC(=O)Nc1ccc(C(N)=O)cc1)CC(=O)Nc1ccccc1C`: the inhibition in assay [1] was 15.3%; in assay [2] it was 55.4% (active); in assay [3], 53.9% (active); in assay [4], 6.63%.
In the case of `CC(=O)N1CCN(c2ccc(NCc3ccc(C)cc3)cc2)CC1`, the inhibition in assay [1] is 1.04%; in assay [2], 34.2%; in assay [3], 33.7%; in assay [4] it was 1.11%.
As for `CCOc1ccc(NC(=O)Cn2cc(C(C)=O)c3ccccc32)cc1`, the inhibition in assay [1] was 22.7%; in assay [2] it was 78.3% (active); in assay [3], 73.8% (active); in assay [4] it was 41.9% (active).
As for `COc1ccc(/C=N/NC(=O)c2[nH]c3ccc(Br)cc3c2-c2ccccc2)cc1`, the inhibition is 62.3% (active) in assay [1], 42.6% (active) in assay [2], 50.7% (active) in assay [3] and 32.6% (active) in assay [4].
The corresponding values for `Cc1cc2ncn(/N=C/c3ccc([N+](=O)[O-])s3)c2cc1C` are 12.7%, 60% (active), 58.6% (active) and -1.24%.
For `COc1ccc(S(=O)(=O)N2CCCN(CC(=O)Nc3ccc(OC)c(Cl)c3)CC2)cc1`, in that order: 17.7%, 65.8% (active), 57.7% (active) and -5.36%.
The corresponding values for `COc1cccc(C(C)(O)c2nc(-c3cccc(C#N)c3)cs2)c1` (stereo not given) are 19.6%, 55.2% (active), 49.4% (active) and 22.6%.
For `COc1ccc(NC(=O)/C(Cl)=C(/Cl)S(=O)Cc2ccc(Cl)cc2)cn1` (stereo not given), the inhibition was 58% (active) in assay [1], 91.7% (active) in assay [2], 84.6% (active) in assay [3] and 89.5% (active) in assay [4].

Broadly, the inhibition is the relative decrease from the control value, in per cent.
